Assay outcomes as filed in PubChem.
A3A deaminase – human APOBEC3A DNA deaminase inhibition; inhibition, % at 20 µM; AID 493011; P31941; actives 0.41% (n = 330,000); recombinant A3A, FAM/TAMRA ssDNA deamination fluorescence;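 active = at least 40% inhibition at 20 µM here, with at most 30% in a related deaminase screen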;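 note: plate controls were A3A with DMSO for no effect and wells lacking A3A enzyme for full effect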
Target sequence (P31941 whole entry, looked up): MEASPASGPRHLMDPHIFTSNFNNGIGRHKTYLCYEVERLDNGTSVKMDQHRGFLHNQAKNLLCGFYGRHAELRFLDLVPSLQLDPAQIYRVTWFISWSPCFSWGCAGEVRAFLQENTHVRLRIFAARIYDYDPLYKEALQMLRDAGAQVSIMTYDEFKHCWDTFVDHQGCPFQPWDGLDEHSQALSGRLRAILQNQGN
A3G deaminase – APOBEC3G (human) deaminase inhibition; Q9HC16; recombinant A3G, ssDNA deamination FAM/TAMRA fluorescence; inhibition, % at 20 µM; actives 0.28% (n = 330,000);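 active = inhibition of at least 40% at 20 µM, with no more than 30% in the related APOBEC3A deaminase screen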;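 note: plate controls were DMSO wells with A3G for no effect and wells lacking A3G enzyme for full effect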
Target sequence (Q9HC16 whole entry, looked up): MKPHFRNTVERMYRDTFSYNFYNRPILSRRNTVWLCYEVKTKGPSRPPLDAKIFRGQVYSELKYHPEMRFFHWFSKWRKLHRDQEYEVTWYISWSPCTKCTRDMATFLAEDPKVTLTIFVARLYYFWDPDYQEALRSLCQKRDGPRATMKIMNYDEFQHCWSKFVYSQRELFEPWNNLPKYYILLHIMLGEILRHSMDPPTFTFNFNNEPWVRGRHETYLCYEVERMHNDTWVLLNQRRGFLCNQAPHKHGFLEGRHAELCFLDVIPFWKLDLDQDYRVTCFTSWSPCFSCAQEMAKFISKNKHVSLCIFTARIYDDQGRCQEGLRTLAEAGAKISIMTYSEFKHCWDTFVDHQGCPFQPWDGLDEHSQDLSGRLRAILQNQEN
PfGluPho inh – PfG6PD (Plasmodium falciparum) enzyme inhibition | inhibition, % at 20 µM | actives 0.78% (n = 350,000) | PfGluPho enzyme, NADPH resazurin-diaphorase fluorescence;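 active = inhibition reaching at least a set limit at 20 µM in the primary screen, cut at about 59% in these data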;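 note: 0% = DMSO wells with substrate and 100% = DMSO wells lacking glucose-6-phosphate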
GC-A act – GC-A (human) enzyme activation; P16066; HEK293 GC-A cells, cGMP TR-FRET, EC30 ANP; 0% at EC30 ANP, 100% saturating ANP; activation, % at 10 µM; actives 0.14% (n = 370,000); AID 1671463; in the data active = activation above about 40%
Neddyl block – blocks human cullin neddylation. actives 0.58% (n = 360,000). AID 651699. inhibition, % at 25 µM. P61081+Q13564. TR-FRET cullin neddylation, biochemical; in the data active = inhibition above about 36%
GC-B act – GC-B (human) receptor activation | P20594 | HEK293-GC-B cells, CNP EC30, cGMP TR-FRET; 0% at EC30 CNP, 100% saturating CNP | activation, % at 10 µM | actives 0.11% (n = 370,000);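 active = activation at 10 µM reaching about 35% in either raw or pattern-adjusted values, limit read from the data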
PfG6PD confirm – PfG6PD inhibition, single-dose confirmed | recombinant PfGluPho, NADPH-diaphorase-resazurin fluorescence | actives 34% (n = 2,400) | AID 504753 | shares compounds with PfGluPho inh | inhibition, % at 20 µM;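 active = inhibition of at least 50% at 20 µM in any single replicate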;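 note: 0% = DMSO with substrate and 100% = DMSO lacking glucose-6-phosphate substrate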
Diaphorase 10uM – counter-screen for P. falciparum G6PD inhibitors: diaphorase inhibitors, oxidizers; shares compounds with PfGluPho inh; diaphorase-coupled resazurin reduction, fluorescence, NADPH 10 uM; inhibition, % at 20 µM; actives 39% (n = 820); AID 504862;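 active = average inhibition reaching 50% or more with the compound at 20 µM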;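 note: resorufin red fluorescence formed as diaphorase reduces resazurin using NADPH; 0% = DMSO with enzyme and 100% = DMSO without enzyme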
Diaph ctr 30uM – inhibits diaphorase or oxidizes, flagging false PfG6PD hits; shares compounds with PfGluPho inh; Diaphorase/resazurin coupled assay, resorufin fluorescence, 30 uM NADPH; inhibition, % at 20 µM; actives 29% (n = 820); AID 504863;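 active = inhibition averaging 50% or more, tested at 20 µM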;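 note: 0% = DMSO with enzyme and 100% = DMSO wells lacking diaphorase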
Starred values were filed as active, the others as inactive; . = not tested or not shown. An excerpt weighted towards active compounds, which were near 2% of everything screened.

SMILES	A3A deaminase	A3G deaminase	PfGluPho inh	GC-A act	Neddyl block	GC-B act	PfG6PD confirm	others
COc1ccc(N2C(=S)N(C(=O)c3ccccc3)C(=Nc3ccccc3)C2=Nc2ccccc2)cc1	-2	-7	64*	3	1	-3	31
CC1CCCC(C)N1C(=O)COC(=O)CSc1ccc([N+](=O)[O-])cc1 (stereo unspecified)	-4	-3	64*	3	-14	-6	1
NCCNc1ccc(C(=O)N2c3ccccc3Sc3ccccc32)cc1[N+](=O)[O-]	-2	4	69*	-55	-37	-36	92*	Diaphorase 10uM=17;Diaph ctr 30uM=14
Nn1cnnc1N/N=C/c1ccc(Cl)c([N+](=O)[O-])c1	0	-4	73*	4	-32	3	63*	Diaphorase 10uM=82*;Diaph ctr 30uM=74*
Cc1ccc(Cl)cc1NC(=O)c1cc2ccccc2cc1O	8	1	61*	30	.	13	4
COc1ccc(N2C3=C(CC4=C2CCCC4=O)C(=O)CCC3)cc1	8	21	97*	-2	-4	1	19
Cc1ccc(S(=O)(=O)CCCS(=O)(=O)c2ccc(C)cc2)cc1	-4	-9	-10	2	9	3	.
Nc1[nH]c2cc(C(F)(F)F)ccc2c1C(=O)N1CCN(CCc2ccccc2)CC1	.	.	.	3	.	2	.
O=C(Nc1ccc(C(F)(F)F)cc1)OC1CCC12CCC(c1ccccc1)CC2 (stereo unspecified)	.	.	.	10	.	-5	.
O=C(CSc1nc2ccccc2o1)N/N=C/c1ccccc1	1	0	69*	0	-2	-3	68*	Diaphorase 10uM=61*;Diaph ctr 30uM=52*
CCNC(=S)N/N=C/c1cccc(OCc2c(F)cccc2Cl)c1	-6	-8	60*	21	0	34	-22
Cc1cccc2c(N)c3c(nc12)N(C)CC3	-1	-4	4	10	-53	-3	.
Cc1ccc(-c2nc(N/N=C/c3cccnc3)c3ccccc3n2)cc1	-2	-6	37	17	-22	1	.
CCN(CC)C(=O)CC[C@H]1CC[C@]2(CCCN(S(=O)(=O)c3ccccc3)C2)O1	.	.	.	3	.	-3	.
CCCCCC(=O)NC(NC(=S)NC1CCS(=O)(=O)C1)C(Cl)(Cl)Cl (stereo unspecified)	0	-5	63*	2	12	6	0
O=C(NC1CCCCN(Cc2cccc(Cl)c2)C1=O)c1ccc2ccccc2c1 (stereo unspecified)	.	.	.	0	.	-3	.
COc1ccc(Cl)cc1/C=N/NC(=O)c1c(-c2ccccc2)noc1C	-4	-8	127*	-7	14	-1	99*	Diaphorase 10uM=96*;Diaph ctr 30uM=83*
Nc1ccc(Oc2ncccn2)cc1	-1	0	66*	0	-23	-6	26
COC(=O)[C@@H](C)NC(=O)C(Cc1ccc2c(c1)OCO2)NC(C)=O (stereo partly specified)	.	.	.	4	.	-5	.
CCOC(=O)C1=C(C)Nc2nc(=S)[nH]n2C1c1ccc(Cl)cc1 (stereo unspecified)	1	28	61*	-6	6	-6	19
O=C(CN1C(=O)C2CCCCN2C(=O)c2ccccc21)N1CCCC1 (stereo unspecified)	.	.	.	1	.	11	.
Cc1cc(C)cc(N2C(=O)CC(Sc3nnnn3-c3ccccc3)C2=O)c1 (stereo unspecified)	2	-5	33	28	0	1	.
O=C(c1ccc(F)cc1Cl)N1CCCC(c2nc(-c3cccs3)no2)C1 (stereo unspecified)	.	.	.	0	.	-1	.
Cc1ccc(-n2c(N)c(C(=O)Nc3ccccc3F)sc2=S)cc1C	4	-2	70*	3	-13	-3	-3
O=C(CN1CCN(c2ccc(O)cc2)CC1)Nc1cc(S(=O)(=O)N2CCCC2)ccc1Cl	-6	3	67*	-3	0	1	30
SMILES	A3A deaminase	A3G deaminase	PfGluPho inh	GC-A act	Neddyl block	GC-B act	PfG6PD confirm	others
COc1ccc(Nc2cc(C)c3ccccc3n2)cc1	-4	-7	66*	3	.	-5	-1
O=[N+]([O-])c1ccc(-c2nc3ccc([N+](=O)[O-])cc3[nH]2)cc1	-1	1	86*	12	-37	18	42
O=C1OC2(c3ccccc31)c1ccccc1-c1ccccc12	.	.	84*	-3	-10	-5	31
COc1ccc(OCCSc2ncccn2)cc1	0	-3	2	13	-4	4	.
O=c1c(-c2ccco2)nc2ccccc2n1C(c1ccccn1)c1nc2ccccc2[nH]1 (stereo unspecified)	.	.	.	-5	8	-1	.
COC1=C[C@H](C(=O)NCCNC(C)=O)[C@@]2(C)Cc3ccccc3[C@H]2CC1=O	.	.	.	-1	.	9	.
Cc1ccsc1/C=N/NC(=O)c1cccc(S(=O)(=O)Nc2ccccc2Cl)c1	0	-6	64*	-5	0	-3	60*	Diaphorase 10uM=43;Diaph ctr 30uM=47
S=c1[nH]c(-c2ccccc2)cn1/N=C/c1cccs1	-2	3	63*	-2	16	-1	27
CCC(/C=C1\Sc2ccc(OC)cc2N1CC)=C\c1sc2ccc(OC)cc2[n+]1CCCS(=O)(=O)[O-]	2	-3	17	3	-1	6	.
COC(=O)C1CN(Cc2ccc(F)cc2)CCS(=O)(=O)N1Cc1cn(Cc2ccccc2)nn1 (stereo unspecified)	.	.	.	-3	.	-1	.
COc1cccc(/C=N/NC(=O)c2c(C)nc3ccc(Br)cn23)c1	-5	5	91*	.	-5	.	54*	Diaphorase 10uM=40;Diaph ctr 30uM=40
O=S(=O)(Nc1ccccc1N1CCOCC1)c1ccc(F)c(Cl)c1	-4	-7	46	-3	-1	0	.
COc1ccccc1CNc1ccc2c(c1)OC[C@H](CC(C)C)NS2(=O)=O	.	.	.	-5	.	-1	.
Cc1ccc(C(=O)N(C)[C@H]2C[C@H]3c4[nH]c5c(-c6ccc7c(c6)OCO7)cccc5c4CCN3C[C@H]2[C@H](C)O)cc1	.	.	.	0	.	-1	.
O=C(NCCN1CCOCC1)c1cnn2c(-c3ccccc3)cc(-c3ccccc3)nc12	-2	-6	5	6	.	1	.
CCN=c1scc(C)n1/N=C/c1ccc(O)c(O)c1O	4	3	80*	-4	-20	-8	72*	Diaphorase 10uM=25;Diaph ctr 30uM=37
CCOC(=O)Cn1c2c(c(=N)c3c1CCC3)CCCC2	-3	-6	-11	2	-3	1	.
CC(C)C[C@@H]1COc2cc(Br)ccc2S(=O)(=O)N1Cc1cn(Cc2ccco2)nn1	.	.	.	0	.	-3	.
O=C1NC(c2ccccc2)=C(c2ccc3ccccc3n2)C(c2ccc(F)cc2)N1 (stereo unspecified)	2	2	-1	-38	38	-16	.
